Source: the supplement of paper PMC10849652
Targets with a hit are over-represented here; the source holds about 7,900 in all. About 0.6% of all pairs of compound and target were hits.

What was measured:
Experiment in all cases: log2 fold change, soluble protein after heating vs DMSO (PISA); higher = thermal stabilisation; K562 cells, 10 uM, 30 min; active = over 0.2 and 3.5 SD of the protein, either way, in both replicates (recomputed)
volasertib = compound: CC[C@@H]1C(=O)N(C)c2cnc(Nc3ccc(C(=O)N[C@H]4CC[C@H](N5CCN(CC6CC6)CC5)CC4)cc3OC)nc2N1C(C)C [volasertib]
Summary of the method: (§1)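 Aliquots of K562 cells (2×10^6 cells/mL) treated with 10 μM compound for 30 min were heated for 3 min over 48°C-58°C. After pooling and extraction in PBS with 0.5% NP-40 at 4°C, soluble protein from a 21,000xg, 90 min spin was quantified by TMTpro 16plex LC-MS/MS with channel sums equalised. Thermal stability is expressed against control samples, from duplicates, as a log2 fold change.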

[1] = compound: CC[C@H](C)N1C=C(C2=C(C=C(C=C21)C3=CN=C(C=C3)N4CCNCC4)C(=O)NCC5=C(C=C(NC5=O)C)C)C
Summary of the method: as §1

[2] = compound: CCn1c(C(=O)N(C2CC2)C2CC2)cc2c3c(ncn3C)c(Nc3cc(C)n(C)n3)nc21
Summary of the method: as §1

[3] = compound: CCn1cc(-c2ccnc3[nH]c(-c4cccc(CN(C)C)c4)cc23)c(-c2ccc(NC(=O)N(C)C)cc2)n1
Summary of the method: as §1

[4] = compound: CN(C)CC(=O)Nc1ccc2[nH]c(=O)c3ccccc3c2c1
Summary of the method: as §1

rosiglitazone = compound: CN(CCOC1=CC=C(C=C1)C[C@H]2C(=O)NC(=O)S2)C3=CC=CC=N3 (racemic) [rosiglitazone]
Summary of the method: as §1

[5] = compound: CN1CCC(CNc2ccc3ncc(-c4cccc(OC(F)(F)F)c4)n3n2)CC1
Summary of the method: as §1

sotrastaurin = compound: CN1CCN(c2nc(C3=C(c4c[nH]c5ccccc45)C(=O)NC3=O)c3ccccc3n2)CC1 [sotrastaurin]
Summary of the method: as §1

alvocidib = compound: CN1CC[C@H](c2c(O)cc(O)c3c(=O)cc(-c4ccccc4Cl)oc23)[C@H](O)C1 [alvocidib]
Summary of the method: as §1

Tubastatin A = compound: CN1CCc2c(c3ccccc3n2Cc2ccc(C(=O)NO)cc2)C1 [Tubastatin A]
Summary of the method: as §1

[6] = compound: CNC(=O)C1=CC=CC=C1NC2=NC(=NC=C2Cl)NC3=C(C=C(C=C3)N4CCOCC4)OC
Summary of the method: as §1

defactinib = compound: CNC(=O)c1ccc(Nc2ncc(C(F)(F)F)c(NCc3nccnc3N(C)S(C)(=O)=O)n2)cc1 [defactinib]
Summary of the method: as §1

[7] = compound: COC(=O)[C@H](CCSC)NC(=O)C1=C(C=C(C=C1)NC[C@H](CS)N)C2=CC=CC=C2
Summary of the method: as §1

[8] = compound: CC[C@@H]1C(=O)N(C)c2cnc(Nc3ccc(C(=O)NC4CCN(C)CC4)cc3OC)nc2N1C1CCCC1
Summary of the method: as §1

epoxomicin = compound: CC[C@H](C)[C@@H](C(=O)N[C@@H]([C@@H](C)O)C(=O)N[C@@H](CC(C)C)C(=O)[C@]1(CO1)C)NC(=O)[C@H]([C@@H](C)CC)N(C)C(=O)C [epoxomicin]
Summary of the method: as §1

[9] = compound: CN1C2=C(C3=C1C(=O)N(N=C3)CC4=CC(=CC=C4)N)SC(=C2)S(=O)C
Summary of the method: as §1

saracatinib = compound: CN1CCN(CCOc2cc(OC3CCOCC3)c3c(Nc4c(Cl)ccc5c4OCO5)ncnc3c2)CC1 [saracatinib]
Summary of the method: as §1

rucaparib = compound: CNCc1ccc(-c2[nH]c3cc(F)cc4c3c2CCNC4=O)cc1 [rucaparib]
Summary of the method: as §1

[10] = compound: CNc1nc(-c2ccc3c(N)n[nH]c3c2)cc(N2C[C@@H](C(=O)NC3CCCCC3)CC[C@H]2C)n1
Summary of the method: as §1

encorafenib = compound: COC(=O)N[C@@H](C)CNc1nccc(-c2cn(C(C)C)nc2-c2cc(Cl)cc(NS(C)(=O)=O)c2F)n1 [encorafenib]
Summary of the method: as §1

Measured: log2 fold change

MYH16 (UniProt Q9H6N6)
inactive: volasertib 0.077 | [1] 0.156 | [2] 0.029 | [3] -0.067 | [4] 0.011 | rosiglitazone 0.065 | [5] 0.26 | sotrastaurin -0.224 | alvocidib 0.138 | Tubastatin A -0.069 | [6] -0.075 | defactinib 0.013 | [7] -0.171

NDUFA7 (UniProt M0R0N0)
inactive: [2] -0.017 | [4] -0.092 | rosiglitazone 0.081 | sotrastaurin 0.201 | [6] -0.195 | defactinib 0.076 | [7] 0.093

MSANTD2 (UniProt Q6P1R3)
inactive: [8] -0.071 | epoxomicin -0.273 | [4] 0.004 | [9] 0.13 | saracatinib -0.248 | sotrastaurin 0.105 | Tubastatin A 0.032 | defactinib -0.113 | rucaparib -0.32 | [10] 0.03 | encorafenib -0.067 | [7] -0.01

MOB2 isoform 3 (UniProt Q70IA6)
Sequence of UniProt Q70IA6 (Q70IA6 whole entry, looked up): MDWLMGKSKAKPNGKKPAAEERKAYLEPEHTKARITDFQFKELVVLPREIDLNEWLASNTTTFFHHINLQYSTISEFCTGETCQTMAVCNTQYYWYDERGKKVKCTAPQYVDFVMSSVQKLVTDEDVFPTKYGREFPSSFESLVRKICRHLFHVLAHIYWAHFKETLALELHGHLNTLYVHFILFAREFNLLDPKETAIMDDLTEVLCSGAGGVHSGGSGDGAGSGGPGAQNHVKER
inactive: volasertib -0.231 | [1] 0.207 | epoxomicin -0.193 | [2] -0.036 | [3] -0.029 | rosiglitazone -0.004 | [5] -0.103 | alvocidib -0.017 | Tubastatin A -0.073 | [6] -0.123

ORC3 (UniProt Q9UBD5)
Sequence of UniProt Q9UBD5 (Q9UBD5 whole entry, looked up): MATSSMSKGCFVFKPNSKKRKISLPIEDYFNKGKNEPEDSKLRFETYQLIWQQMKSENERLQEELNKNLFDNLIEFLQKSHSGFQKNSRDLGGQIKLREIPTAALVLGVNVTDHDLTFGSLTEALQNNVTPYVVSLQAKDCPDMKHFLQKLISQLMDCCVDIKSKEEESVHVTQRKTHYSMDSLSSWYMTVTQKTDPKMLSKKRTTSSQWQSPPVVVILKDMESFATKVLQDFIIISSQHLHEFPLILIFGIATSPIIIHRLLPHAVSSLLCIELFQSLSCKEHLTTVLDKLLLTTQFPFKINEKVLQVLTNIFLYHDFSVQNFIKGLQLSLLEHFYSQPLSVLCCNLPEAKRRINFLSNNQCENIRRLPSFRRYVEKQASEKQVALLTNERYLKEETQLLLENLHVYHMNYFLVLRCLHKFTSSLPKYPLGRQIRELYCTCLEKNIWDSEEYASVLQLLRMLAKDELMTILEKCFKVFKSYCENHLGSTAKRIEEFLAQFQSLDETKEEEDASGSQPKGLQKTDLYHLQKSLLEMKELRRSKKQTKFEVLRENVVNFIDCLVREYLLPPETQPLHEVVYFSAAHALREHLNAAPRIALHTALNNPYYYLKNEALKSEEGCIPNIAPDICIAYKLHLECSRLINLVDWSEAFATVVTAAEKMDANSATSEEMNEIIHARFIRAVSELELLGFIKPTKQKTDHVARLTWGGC
inactive: [8] -0.167 | rucaparib 0.061 | encorafenib 0.032

NIPSNAP2 (UniProt C9J7B1)
inactive: rosiglitazone -0.065 | sotrastaurin -0.073

NEU3 isoform 2 (UniProt Q9UQ49)
inactive: volasertib -0.158 | [2] -0.074 | sotrastaurin 0.004 | [6] 0.091

MRM2 (UniProt Q9UI43)
inactive: volasertib -0.083 | [1] 0.008 | [2] 0.065 | [4] -0.122 | [9] -0.042 | saracatinib 0.173 | alvocidib -0.364 | Tubastatin A -0.07 | [6] 0.033 | defactinib -0.24 | [10] 0.004 | [7] 0.101

MTFR1L (UniProt Q9H019)
Sequence of UniProt Q9H019 (Q9H019 whole entry, looked up): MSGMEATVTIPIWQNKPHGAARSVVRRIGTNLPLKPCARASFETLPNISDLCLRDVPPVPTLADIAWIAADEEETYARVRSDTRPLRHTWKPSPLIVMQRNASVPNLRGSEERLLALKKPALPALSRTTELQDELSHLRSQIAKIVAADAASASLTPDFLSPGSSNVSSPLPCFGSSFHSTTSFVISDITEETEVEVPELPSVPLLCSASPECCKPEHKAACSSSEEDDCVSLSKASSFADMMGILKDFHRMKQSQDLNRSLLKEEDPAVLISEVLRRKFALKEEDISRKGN
active: volasertib -0.586
inactive: [1] 0.036 | epoxomicin 0.023 | [2] -0.145 | [3] -0.186 | [4] 0.08 | rosiglitazone -0.019 | [9] 0.013 | [5] -0.296 | saracatinib 0.052 | sotrastaurin -0.037 | alvocidib -0.106 | Tubastatin A 0.052 | [6] -0.024 | defactinib -0.085 | [10] -0.054 | [7] -0.14

OGFOD2 (UniProt Q6N063)
Sequence of UniProt Q6N063 (Q6N063 whole entry, looked up): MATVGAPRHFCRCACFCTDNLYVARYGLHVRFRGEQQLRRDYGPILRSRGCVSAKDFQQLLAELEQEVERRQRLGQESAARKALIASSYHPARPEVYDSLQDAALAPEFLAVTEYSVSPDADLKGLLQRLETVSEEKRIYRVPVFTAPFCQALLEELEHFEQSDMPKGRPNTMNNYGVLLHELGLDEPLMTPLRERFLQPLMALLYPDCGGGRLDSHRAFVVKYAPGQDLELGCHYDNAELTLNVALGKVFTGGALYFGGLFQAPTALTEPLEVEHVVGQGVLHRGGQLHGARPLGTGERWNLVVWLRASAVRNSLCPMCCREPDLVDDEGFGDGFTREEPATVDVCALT
active: [3] -0.372
inactive: [8] -0.007 | [1] -0.019 | epoxomicin 0.08 | [2] -0.033 | [4] 0.035 | rosiglitazone -0.027 | [9] 0.147 | [5] -0.112 | saracatinib 0.095 | alvocidib -0.035 | Tubastatin A -0.08 | [6] 0.094 | defactinib -0.076 | rucaparib -0.029 | [10] 0.009 | encorafenib 0.133 | [7] 0.032

OPHN1 (UniProt O60890)
inactive: [8] 0.036 | [1] -0.016 | epoxomicin 0.043 | [2] -0.019 | [3] -0.143 | rosiglitazone 0.121 | [9] 0.108 | [5] -0.095 | saracatinib -0.033 | sotrastaurin 0.011 | alvocidib 0.094 | Tubastatin A -0.008 | [6] -0.036 | rucaparib -0.011 | [10] -0.01 | encorafenib 0.038

NCOA5 (UniProt Q9HCD5)
inactive: volasertib 0.072 | [1] -0.019 | [2] 0.026 | [3] 0.038 | [9] 0.187 | [5] 0.036 | saracatinib 0.002 | sotrastaurin 0.188 | [6] -0.081 | [10] -0.04

MYSM1 (UniProt Q5VVJ2)
Sequence of UniProt Q5VVJ2 (Q5VVJ2 whole entry, looked up): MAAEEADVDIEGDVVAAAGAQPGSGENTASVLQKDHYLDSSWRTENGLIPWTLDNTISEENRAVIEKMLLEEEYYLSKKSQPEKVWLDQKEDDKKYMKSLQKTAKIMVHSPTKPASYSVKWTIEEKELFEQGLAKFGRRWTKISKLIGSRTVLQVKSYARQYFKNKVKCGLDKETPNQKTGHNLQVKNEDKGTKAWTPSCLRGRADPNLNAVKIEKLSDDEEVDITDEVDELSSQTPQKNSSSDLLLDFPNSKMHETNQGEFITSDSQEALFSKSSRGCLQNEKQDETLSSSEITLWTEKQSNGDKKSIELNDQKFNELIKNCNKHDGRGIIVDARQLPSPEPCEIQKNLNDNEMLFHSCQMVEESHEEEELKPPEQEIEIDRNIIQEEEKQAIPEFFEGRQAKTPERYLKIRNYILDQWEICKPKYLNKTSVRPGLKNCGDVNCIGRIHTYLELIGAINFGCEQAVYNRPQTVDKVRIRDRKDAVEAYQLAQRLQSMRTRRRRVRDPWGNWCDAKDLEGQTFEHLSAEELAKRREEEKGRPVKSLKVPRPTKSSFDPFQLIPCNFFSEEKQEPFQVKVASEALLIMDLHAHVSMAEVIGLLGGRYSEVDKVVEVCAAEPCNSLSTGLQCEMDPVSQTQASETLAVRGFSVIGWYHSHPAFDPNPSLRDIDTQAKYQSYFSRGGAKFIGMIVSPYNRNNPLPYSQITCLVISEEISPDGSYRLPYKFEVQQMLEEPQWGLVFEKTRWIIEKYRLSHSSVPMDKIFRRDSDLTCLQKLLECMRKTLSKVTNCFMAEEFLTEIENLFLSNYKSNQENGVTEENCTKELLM
inactive: [8] -0.17 | rosiglitazone 0.157 | sotrastaurin -0.294 | rucaparib 0.003 | encorafenib 0.13

PAFAH2 (UniProt Q99487)
inactive: volasertib -0.058 | [2] -0.328 | [4] 0.005 | rosiglitazone 0.082 | [9] -0.059 | saracatinib 0.023 | sotrastaurin -0.074 | alvocidib -0.112 | Tubastatin A -0.196 | [6] -0.179 | defactinib -0.093 | [10] -0.133 | [7] -0.067

NA, A0A1W2PSA9
inactive: [3] 0.08 | [9] 0.279 | [5] 0.057 | saracatinib -0.046 | alvocidib 0.168 | Tubastatin A -0.17 | [10] -0.107

PACRGL (UniProt Q8N7B6)
inactive: sotrastaurin -0.075

NAP1L1 (UniProt B7Z9C2)
inactive: [8] -0.118 | [1] -0.008 | [2] -0.132 | [3] 0 | [4] -0.244 | rosiglitazone 0.146 | [9] -0.053 | [5] -0.152 | saracatinib -0.168 | [6] 0.041 | defactinib -0.117 | rucaparib -0.041 | [10] -0.706 | encorafenib -0.114 | [7] -0.007

NECTIN2 isoform 2 (UniProt Q92692)
inactive: [8] 0.175 | [1] 0.106 | epoxomicin -0.132 | [2] 0.05 | [3] -0.104 | [4] -0.063 | rosiglitazone -0.151 | [9] -0.146 | [5] 0.318 | saracatinib 0.188 | sotrastaurin 0.288 | [6] 0.062 | defactinib 0.11 | rucaparib -0.039 | [10] 0.158 | encorafenib 0.077 | [7] 0.049

OAF (UniProt Q86UD1)
Sequence of UniProt Q86UD1 (Q86UD1 whole entry, looked up): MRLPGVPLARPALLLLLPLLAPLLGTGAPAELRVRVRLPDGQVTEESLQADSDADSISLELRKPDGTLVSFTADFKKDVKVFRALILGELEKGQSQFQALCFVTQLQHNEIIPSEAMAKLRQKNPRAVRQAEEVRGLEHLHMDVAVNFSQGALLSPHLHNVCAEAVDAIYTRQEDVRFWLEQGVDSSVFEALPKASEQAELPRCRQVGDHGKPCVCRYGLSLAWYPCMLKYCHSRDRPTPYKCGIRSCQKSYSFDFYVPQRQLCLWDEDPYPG
inactive: [2] -0.087 | sotrastaurin 0.139 | [6] 0.043

MOB3B (UniProt Q86TA1)
Sequence of UniProt Q86TA1 (Q86TA1 whole entry, looked up): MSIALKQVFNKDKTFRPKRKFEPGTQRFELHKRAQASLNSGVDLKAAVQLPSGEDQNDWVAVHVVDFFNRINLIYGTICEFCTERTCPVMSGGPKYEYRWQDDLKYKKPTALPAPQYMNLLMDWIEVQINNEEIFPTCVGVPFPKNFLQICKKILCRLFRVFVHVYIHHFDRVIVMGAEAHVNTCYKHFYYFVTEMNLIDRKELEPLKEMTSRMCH
inactive: [1] -0.045 | [2] 0.149 | [3] -0.016 | [4] 0.034 | rosiglitazone 0.202 | [5] -0.159 | alvocidib -0.428 | Tubastatin A -0.03 | [6] -0.324 | defactinib -0.252 | [7] 0.078
active: volasertib -0.633

MITF (UniProt O75030)
inactive: [8] 0.014 | [1] 0.02 | [2] -0.051 | [3] 0.044 | [4] -0.231 | [5] -0.046 | sotrastaurin -0.08 | [6] 0.034 | defactinib 0.111 | rucaparib -0.186 | encorafenib -0.058 | [7] 0.064

OSBPL2 (UniProt Q9H1P3)
inactive: volasertib 0.025 | alvocidib -0.197

NRGN (UniProt Q92686)
Sequence of UniProt Q92686 (Q92686 whole entry, looked up): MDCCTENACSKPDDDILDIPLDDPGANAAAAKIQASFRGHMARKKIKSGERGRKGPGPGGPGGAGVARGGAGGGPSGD
inactive: volasertib 0.052 | [1] -0.088 | epoxomicin 0.162 | [2] 0.021 | [3] 0.14 | rosiglitazone 0.127 | [5] -0.547 | [6] 0.01

NDFIP1 (UniProt Q9BT67)
Sequence of UniProt Q9BT67 (Q9BT67 whole entry, looked up): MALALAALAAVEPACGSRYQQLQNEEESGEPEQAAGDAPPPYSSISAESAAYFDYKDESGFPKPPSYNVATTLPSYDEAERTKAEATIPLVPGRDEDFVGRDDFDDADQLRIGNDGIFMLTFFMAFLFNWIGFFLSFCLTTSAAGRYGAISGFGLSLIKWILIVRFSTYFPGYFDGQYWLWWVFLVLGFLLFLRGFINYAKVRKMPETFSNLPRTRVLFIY
inactive: [8] 0.211 | [1] -0.2 | epoxomicin 0.102 | [2] 0.056 | [3] 0.224 | [4] 0.152 | rosiglitazone 0.108 | [9] 0.175 | [5] -0.062 | saracatinib -0.274 | sotrastaurin -0.028 | alvocidib -0.088 | Tubastatin A 0.056 | [6] 0.124 | defactinib 0.015 | rucaparib 0.286 | [10] -0.187 | encorafenib -0.001 | [7] -0.115

MPHOSPH8 isoform 2 (UniProt Q99549)
Sequence of UniProt Q99549 (Q99549 whole entry, looked up): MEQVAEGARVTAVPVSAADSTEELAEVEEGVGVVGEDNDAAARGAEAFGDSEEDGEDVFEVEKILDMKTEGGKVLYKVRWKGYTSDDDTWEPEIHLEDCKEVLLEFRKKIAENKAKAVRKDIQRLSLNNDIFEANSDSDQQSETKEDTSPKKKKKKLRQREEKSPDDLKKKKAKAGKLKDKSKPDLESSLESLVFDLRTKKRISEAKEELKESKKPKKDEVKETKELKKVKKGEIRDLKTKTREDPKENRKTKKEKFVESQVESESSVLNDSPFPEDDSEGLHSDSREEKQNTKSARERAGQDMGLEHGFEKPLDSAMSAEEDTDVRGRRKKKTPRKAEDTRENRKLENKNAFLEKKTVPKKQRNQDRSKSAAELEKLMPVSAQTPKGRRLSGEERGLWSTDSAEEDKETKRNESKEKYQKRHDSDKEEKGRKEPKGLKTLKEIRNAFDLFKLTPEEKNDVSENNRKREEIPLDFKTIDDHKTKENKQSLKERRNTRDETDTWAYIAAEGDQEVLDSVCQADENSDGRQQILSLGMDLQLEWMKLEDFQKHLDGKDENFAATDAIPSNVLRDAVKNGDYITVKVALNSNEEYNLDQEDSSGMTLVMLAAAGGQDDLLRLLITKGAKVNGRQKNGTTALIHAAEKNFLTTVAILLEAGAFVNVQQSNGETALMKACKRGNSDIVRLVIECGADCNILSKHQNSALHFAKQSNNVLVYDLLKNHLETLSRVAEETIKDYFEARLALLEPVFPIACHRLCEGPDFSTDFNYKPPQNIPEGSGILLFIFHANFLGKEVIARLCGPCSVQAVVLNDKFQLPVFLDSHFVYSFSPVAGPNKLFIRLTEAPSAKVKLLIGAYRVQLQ
inactive: volasertib 0.012 | epoxomicin 0.16 | [4] -0.093 | [9] 0.058 | saracatinib 0.088 | sotrastaurin 0.018 | alvocidib 0.005 | Tubastatin A 0 | defactinib 0.015 | [10] -0.064 | [7] 0.013

NA isoform 3 (UniProt Q4G0T1)
inactive: volasertib -0.051 | [1] 0.026 | [2] 0.004 | [4] -0.019 | rosiglitazone 0.008 | [9] -0.008 | saracatinib -0.011 | sotrastaurin 0.035 | alvocidib 0.039 | Tubastatin A 0.04 | [6] 0.007 | defactinib 0.034 | [10] -0.053 | [7] -0.001

NA (UniProt J3KR12)
inactive: [1] -0.021 | epoxomicin 0.079 | rosiglitazone 0.148

NOLC1 isoform 3 (UniProt Q14978)
Sequence of UniProt Q14978 (Q14978 whole entry, looked up): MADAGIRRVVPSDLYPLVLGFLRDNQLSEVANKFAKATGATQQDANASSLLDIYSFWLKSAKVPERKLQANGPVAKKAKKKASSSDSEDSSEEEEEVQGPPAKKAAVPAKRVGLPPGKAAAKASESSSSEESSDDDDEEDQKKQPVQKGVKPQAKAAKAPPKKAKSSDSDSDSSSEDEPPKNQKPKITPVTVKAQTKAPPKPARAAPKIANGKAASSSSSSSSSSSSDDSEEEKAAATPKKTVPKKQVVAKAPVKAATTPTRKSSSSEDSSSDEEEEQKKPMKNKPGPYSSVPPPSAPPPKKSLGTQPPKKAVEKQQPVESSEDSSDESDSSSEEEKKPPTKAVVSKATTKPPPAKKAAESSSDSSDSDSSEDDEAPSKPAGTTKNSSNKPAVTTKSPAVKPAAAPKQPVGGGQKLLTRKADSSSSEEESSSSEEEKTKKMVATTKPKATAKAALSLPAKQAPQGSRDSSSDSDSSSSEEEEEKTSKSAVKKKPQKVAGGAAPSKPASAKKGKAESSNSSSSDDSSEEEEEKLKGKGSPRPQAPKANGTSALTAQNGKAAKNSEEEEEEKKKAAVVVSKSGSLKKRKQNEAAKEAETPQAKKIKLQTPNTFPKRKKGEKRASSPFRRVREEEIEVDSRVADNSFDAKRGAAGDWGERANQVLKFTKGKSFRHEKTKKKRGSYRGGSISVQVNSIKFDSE
inactive: [2] -0.275 | alvocidib 0.083 | [6] 0.018
